These results are taken from ChEMBL document CHEMBL4513216, “Probing the Open Global Health Chemical Diversity Library for Multistage-Active Starting Points for Next-Generation Antimalarials” (ACS Infect Dis, 2020).

Among all 68,000 compounds or so, about 2,700 (4%) showed an effect of 50% or more. This is one part of a sample in which strong results are shown more often than they occur.

This test deals with Plasmodium berghei. The experiment in a line: Screen against P. berghei liver stage (PbLuc), transformed with Luciferase, at 2uM. The class given is functional, HepG2. Conditions: tested at 2 uM.
For `CCn1c(CN2CCN(CC(N)=O)CC2)nc2c(F)cccc21`, the INHIBITION turned out to be 27.55%. As to `Cc1nn(-c2ccccc2)c(C)c1CNC(=O)NC1CC(=O)N(C)C1` (stereo not given), the INHIBITION is 62.39%. In the case of `CCCc1noc(C2CCN(S(=O)(=O)c3cccs3)CC2)n1`, the INHIBITION is recorded as -64.06%. Regarding `O=S(=O)(Cc1c(F)cccc1Cl)NCCCN1CCCCCC1`, the INHIBITION was determined as 53.19%. The value for `CC(C)n1nc2c(cc1=O)CN(c1ncnc3sccc13)CC2` was -35.16%; that for `O=C(N[C@@H]1CNCCC[C@H]1O)c1ccc(OCCN2CCOCC2)cc1` was 36.99%. The value for `O=C(c1cc2c(s1)CCC2)N1CCN(c2cnccn2)CC1` was -32.45%. The value for `Cc1cccc2[nH]c(-c3cn(C4CCNCC4)nn3)nc12` was 57.92%; that for `COc1cc(C(=O)N(C)Cc2nccn2CC(F)(F)F)ccc1C` was -5.68%; that for `CCOCC1CN(c2ccc(C)nn2)Cc2nn(CC)cc21` (stereo not given) was -3.19%.

As to `O=C(c1ccsc1)N1CCN2C[C@H](OCc3cccnc3)C[C@H]2C1`, the INHIBITION is recorded as 16.22%.

For the compound `NC(=O)CC1CCN(C(=O)NCc2ccc(-c3ccn[nH]3)cc2)CC1`, the INHIBITION is 7.13%.

Regarding `Cn1cc(N2CCC3(CCCN(Cc4ccoc4)C3)C2=O)cn1` (stereo not given), the INHIBITION is recorded as 25.4%. The value for `Cc1cc(NCCS(C)(=O)=O)nc2ccccc12` was -0.6%. The value for `Cc1nc(CNC(=O)NC(C)c2ccc3c(c2)OCCCO3)cs1` (stereo not given) was -10.62%; that for `CC1=Nc2c(c(=O)[nH]n2C(C)C)C(c2ccc3c(c2)n(C)c(=O)n3C)S1` (stereo not given) was 53.71%.

For `O=C(NCCc1ccncc1)c1ccc(S(=O)(=O)NC2CCC2)cc1`, the INHIBITION is given as 28.85%.

Consider `Cc1nc(C(C)C)sc1C(C)N(C)C(=O)c1ccc(=O)n(C)c1` (stereo not given), for which the INHIBITION worked out at -11.76%. Consider `CN1CCCC2(CC1)CCN(C(=O)CCc1ccccc1O)CC2`, for which the INHIBITION was found to be 48.21%.

For the compound `Cc1cccc(C(=O)N2CCCCC2c2nc3cc(F)ccc3[nH]2)n1` (stereo not given), the INHIBITION worked out at 65.04%. The value for `CCS(=O)(=O)N1C[C@@H](c2nnc(C)o2)C[C@H]2OCC[C@H]21` was 11.87%.

Consider `COc1ccc(C(=O)NCc2cccnc2N2CCOCC2)o1`, for which the INHIBITION is given as -49.51%. The value for `CCCS(=O)(=O)NCC(O)c1c(Cl)cccc1Cl` (stereo not given) was -35.21%. With `Cc1cccc(C2(CNC(C)c3nnc(C)o3)CCCC2)c1` (stereo not given) the figure was 38.96%.

Regarding `Cc1ccc(CNC2CCCc3c2cnn3C)s1` (stereo not given), the INHIBITION is reported as 28.51%.

Turning to `CN(C)C(=O)CO[C@@H]1CC[C@H]2[C@H]1OCCN2c1ncc(F)cn1`, the INHIBITION is listed as 34.89%. Turning to `Cc1cc(C(=O)N2CCN(c3nc4c(C(C)C)cccc4s3)CC2)no1`, the INHIBITION was 23.65%. On to `COCc1nn(CC2CC2)c2c1CN(Cc1ccco1)CC2`, for which the INHIBITION came out at 38.09%. With `COCc1cc(N2CCc3onc(-c4cccc(OC)c4)c3C2)ncn1` the figure was 5.28%. The value for `CCC1CN(Cc2nnc(C3CC3)o2)CCN1CCOC` (stereo not given) was 66.64%; that for `CN(C)CCn1c2c(ccc1=O)CCN(C(=O)c1cccs1)CC2` was 53.27%. The value for `NC(=O)CN1CCC(C(=O)NCc2nc(-c3ccc(F)cc3)cs2)CC1` was 14.19%.

For the compound `Cc1ccc(OCCCC(=O)Nc2nonc2C)cc1C`, the INHIBITION is reported as -9.17%.

As to `COc1cccc(Cn2c(C)c(C)oc2=O)c1OC`, the INHIBITION is 23.87%. With `COc1ccc(CN2CC[C@@H]3[C@H]2CCC(=O)N3c2cnn(C)c2)cc1`, the INHIBITION is -41.29%.

Regarding `CC1CCc2nc(O)c(C(=O)NCc3ccncc3)cc2C1` (stereo not given), the INHIBITION is on record as 1.06%. As to `Cc1cccc(-n2ncc3c(=O)n(CCN4CCCCC4)cnc32)c1C`, the INHIBITION is recorded as -34.12%. Consider `Cc1ccc(C(CC(=O)O)NC(=O)CCc2cccs2)cc1` (stereo not given), for which the INHIBITION came out at -34.12%. With `CS(=O)(=O)Cc1nc(CN2CCCc3sccc3C2)cs1` the figure was 38.67%; with `CC(=O)N1N=C(c2ccccc2)OC1C(=O)NCCC1=CCCCC1` (stereo not given), 85.54%; with `CC[C@@H]1N(Cc2ccc(C)s2)CCC[C@]12CCC(=O)N2C`, 20.42%. With `COCCc1noc(CN2CCCc3cccc(OC)c32)n1` the figure was -61.35%. The value for `COc1ccc(CN2CC[C@H]3O[C@@H](C(=O)NCC4CC4)CC[C@H]32)cc1` was 44.4%.

Regarding `Cc1nonc1CN(C)Cc1nc(-c2cccc(F)c2F)oc1C`, the INHIBITION is recorded as -25.82%.

Take `CCc1nnc2n1CCN(C(=O)C(C)COCc1ccccc1)C2` (stereo not given): the INHIBITION is recorded as -32.2%. On to `CN1[C@@H]2CC[C@H]1CN(C(=O)c1ccc(-c3ccccc3)[nH]1)CC2`, for which the INHIBITION was determined as 21.95%. With `CCN1CCC(CC(=O)NCCc2nc(C)cc(C)n2)CC1` the figure was 3.4%; with `OC(c1ccccn1)C1CCN(Cc2cc3n(n2)CCCNC3)CC1` (stereo not given), -29.69%; with `O=C(CN1C[C@@H]2CC[C@H]1CN(Cc1ccccn1)C2)NCc1cccs1`, 52.98%.

Turning to `O=C(c1ccn(-c2cccc(F)c2)n1)N1CCN(CC2CC2)CC1`, the INHIBITION is -40.27%.

Turning to `CC(C)(C)c1cn(C2CCN(C(=O)c3cnccn3)CC2)nn1`, the INHIBITION is 50.4%. `CCCN1CCN(C(=O)c2cc3ccccc3cn2)[C@H]2CS(=O)(=O)C[C@H]21`: the INHIBITION turned out to be 35.01%. The value for `CC(OCC1CC1)C(=O)Nc1cccc(C(=O)Nc2ccccn2)c1` (stereo not given) was -5.74%; that for `CN(CCCNC(=O)c1cccc(OCC(N)=O)c1)CC(F)(F)F` was -163.17%. As for `COc1ccc(OCC(C)NS(C)(=O)=O)cc1` (stereo not given), the INHIBITION was 37.05%.
